Laboratory results: PubChem BioAssay (NCI)
Values joined by “and” are separate entries in the source; they are usually repeats but may differ in a detail not shown here. Equal entries are not always repeated. This is part of a sample that, as a whole, favours compounds with a hit. Of some 83,000 tested, about 20% had one in any assay.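 How to read the values: 0–100, growth inhibition (40 = 60% inhibited); 0, no net growth; -100 to 0, cell death (-40 = 40% of starting cells died; -100 = all dead).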 Active and inactive are the calls of the source. Rule for the calls: active = growth percent below 10; inactive = the rest.

How the values were obtained:
Experiment in all cases: NCI-60 one-dose screen, 48 h (100 = growth as untreated, 0 = no growth, -100 = all killed)
Conditions in all cases: 10 µM unless noted
SK-MEL-2 melanoma = system: SK-MEL-2 melanoma
EKVX NSCLC = system: EKVX NSCLC
SN12C renal = system: SN12C renal
UO-31 renal = system: UO-31 renal
TK-10 renal = system: TK-10 renal
ACHN renal = system: ACHN renal
CAKI-1 renal = system: CAKI-1 renal
A498 renal = system: A498 renal
MOLT-4 leukemia = system: MOLT-4 leukemia
SR leukemia = system: SR leukemia
RPMI-8226 leukemia = system: RPMI-8226 leukemia
OVCAR-8 ovarian = system: OVCAR-8 ovarian
OVCAR-5 ovarian = system: OVCAR-5 ovarian
OVCAR-4 ovarian = system: OVCAR-4 ovarian
SK-OV-3 ovarian = system: SK-OV-3 ovarian
IGROV1 ovarian = system: IGROV1 ovarian
OVCAR-3 ovarian = system: OVCAR-3 ovarian
NCI/ADR-RES ovarian = system: NCI/ADR-RES ovarian
CCRF-CEM leukemia = system: CCRF-CEM leukemia
HS 578T breast = system: HS 578T breast

With `CO/N=C/C=C\C(=O)N/C=C/C[C@H]1/C=C/[C@H](O)/C=C\C=C\c2cccc(O)c2C(=O)O1` the growth (SK-MEL-2 melanoma) was 5.72% (active) and -20.7% (active), the growth (EKVX NSCLC) was 35.1% (inactive) and 47.9% (inactive) and the growth (SN12C renal) was 48.5% (inactive) and 40.9% (inactive). The growth (UO-31 renal) was 14.2% (inactive) and -7.71% (active), the growth (TK-10 renal) was 53.9% (inactive) and 52% (inactive) and the growth (ACHN renal) was 31.1% (inactive) and 22.4% (inactive). For the same compound, the growth (CAKI-1 renal) was 9.88% (active) and 2.94% (active), the growth (A498 renal) was 44.1% (inactive) and 10.3% (inactive) and the growth (MOLT-4 leukemia) was 27.7% (inactive) and 14.6% (inactive). For the same compound, the growth (SR leukemia) was 6.08% (active) and 20.5% (inactive), the growth (RPMI-8226 leukemia) was 12.8% (inactive) and 11.6% (inactive) and the growth (OVCAR-8 ovarian) was 27.5% (inactive) and 29.7% (inactive). For the same compound, the growth (OVCAR-5 ovarian) was 39.5% (inactive) and 44.7% (inactive), the growth (OVCAR-4 ovarian) was 72% (inactive) and 69.4% (inactive) and the growth (SK-OV-3 ovarian) was 49.6% (inactive) and 35% (inactive). For the same compound, the growth (IGROV1 ovarian) was 36.5% (inactive) and 40.3% (inactive), the growth (OVCAR-3 ovarian) was 60.9% (inactive) and 36.3% (inactive) and the growth (NCI/ADR-RES ovarian) was 44.4% (inactive) and 32.6% (inactive).
`Cc1ccc2nc3c(nc2c1)-c1cccc2cccc-3c12` was tested, and the growth (SK-MEL-2 melanoma) was 107% (inactive), the growth (EKVX NSCLC) was 71.4% (inactive) and the growth (SN12C renal) was 81.2% (inactive). The growth (UO-31 renal) was 63.1% (inactive), the growth (TK-10 renal) was 83.5% (inactive) and the growth (ACHN renal) was 68.6% (inactive). The growth (CAKI-1 renal) was 79.1% (inactive), the growth (CCRF-CEM leukemia) was 85.7% (inactive) and the growth (MOLT-4 leukemia) was 80.1% (inactive). The growth (SR leukemia) was 64.9% (inactive), the growth (RPMI-8226 leukemia) was 89.9% (inactive) and the growth (OVCAR-8 ovarian) was 69.6% (inactive). The growth (OVCAR-5 ovarian) was 94.6% (inactive), the growth (OVCAR-4 ovarian) was 92% (inactive) and the growth (IGROV1 ovarian) was 63.9% (inactive). For the same compound, the growth (OVCAR-3 ovarian) was 88.1% (inactive), the growth (HS 578T breast) was 92.9% (inactive) and the growth (NCI/ADR-RES ovarian) was 86.1% (inactive).
`CNC(=O)c1cccc(-c2ccc3c(N4CCOC[C@@H]4C)nc(N4CCOC[C@@H]4C)nc3n2)c1` was tested, and the growth (SK-MEL-2 melanoma) was -8.99% (active), the growth (EKVX NSCLC) was -5% (active) and 2.98% (active) and the growth (SN12C renal) was 12.5% (inactive) and 5.62% (active). For the same compound, the growth (UO-31 renal) was -3.68% (active) and -24.2% (active), the growth (TK-10 renal) was -11.3% (active) and -31.2% (active) and the growth (ACHN renal) was 0.741% (active) and -1.46% (active). The growth (CAKI-1 renal) was 9.85% (active) and -15.3% (active), the growth (CCRF-CEM leukemia) was 28% (inactive) and 20.3% (inactive) and the growth (MOLT-4 leukemia) was 16.8% (inactive) and 8.62% (active). For the same compound, the growth (SR leukemia) was 9.14% (active) and 1.3% (active), the growth (RPMI-8226 leukemia) was 3.4% (active) and 4.33% (active) and the growth (OVCAR-8 ovarian) was -4.37% (active) and -7.81% (active). For the same compound, the growth (OVCAR-5 ovarian) was 8.26% (active) and -3.61% (active), the growth (OVCAR-4 ovarian) was -17.7% (active) and -18.2% (active) and the growth (SK-OV-3 ovarian) was -23% (active) and -36.9% (active). For the same compound, the growth (IGROV1 ovarian) was -16.6% (active) and -36.1% (active), the growth (OVCAR-3 ovarian) was 4.95% (active) and 11.5% (inactive) and the growth (NCI/ADR-RES ovarian) was 1.66% (active) and -15.6% (active).
With `CCN(CC)C(=O)c1cccnc1` the growth (SK-MEL-2 melanoma) was 108% (inactive), the growth (EKVX NSCLC) was 112% (inactive) and the growth (SN12C renal) was 106% (inactive). For the same compound, the growth (UO-31 renal) was 116% (inactive), the growth (TK-10 renal) was 97.8% (inactive) and the growth (ACHN renal) was 107% (inactive). For the same compound, the growth (CAKI-1 renal) was 97.4% (inactive), the growth (CCRF-CEM leukemia) was 97.4% (inactive) and the growth (MOLT-4 leukemia) was 92.8% (inactive). For the same compound, the growth (SR leukemia) was 90.5% (inactive), the growth (RPMI-8226 leukemia) was 105% (inactive) and the growth (OVCAR-8 ovarian) was 98.8% (inactive). The growth (OVCAR-5 ovarian) was 99.4% (inactive), the growth (OVCAR-4 ovarian) was 112% (inactive) and the growth (SK-OV-3 ovarian) was 109% (inactive). The growth (IGROV1 ovarian) was 130% (inactive), the growth (OVCAR-3 ovarian) was 109% (inactive) and the growth (HS 578T breast) was 108% (inactive). For the same compound, the growth (NCI/ADR-RES ovarian) was 111% (inactive).
With `Cn1cc(-c2cc3c(Nc4ccc(CC(=O)Nc5cc(C(C)(C)C)on5)cc4)ncnc3[nH]2)cn1` the growth (SK-MEL-2 melanoma) was -60.5% (active) and -81% (active), the growth (EKVX NSCLC) was 6.89% (active) and 10.1% (inactive) and the growth (SN12C renal) was -10.9% (active) and -7.98% (active). The growth (UO-31 renal) was -11.4% (active) and 9.42% (active), the growth (TK-10 renal) was 0.328% (active) and -17.2% (active) and the growth (ACHN renal) was -6.75% (active) and 6.73% (active). For the same compound, the growth (CAKI-1 renal) was -10.5% (active) and 7.18% (active), the growth (A498 renal) was -60.1% (active) and the growth (MOLT-4 leukemia) was 9.74% (active) and 5.37% (active). The growth (SR leukemia) was 2.58% (active), the growth (RPMI-8226 leukemia) was -2.19% (active) and -22.3% (active) and the growth (OVCAR-8 ovarian) was 4.54% (active) and 2.06% (active). For the same compound, the growth (OVCAR-5 ovarian) was -8.65% (active) and 5.67% (active), the growth (OVCAR-4 ovarian) was -12.1% (active) and 5.44% (active) and the growth (SK-OV-3 ovarian) was -5.62% (active) and -14.8% (active). For the same compound, the growth (IGROV1 ovarian) was -12.2% (active) and 2.63% (active), the growth (OVCAR-3 ovarian) was -15.1% (active) and -6.62% (active) and the growth (HS 578T breast) was -22.4% (active) and -15.2% (active). For the same compound, the growth (NCI/ADR-RES ovarian) was 79.5% (inactive) and 80.3% (inactive).
